# More than one record can exist for a structure, and the calls need not agree. Active and inactive are the calls of the source. Rule for the calls: active = hit-call score of the fitted dose curve at least 0.9, where 1 is the maximum; inactive = score below 0.9.
# How the values were obtained:
# [1] = read-out: Human Leukocyte Antigen - DR isotype (HLADR), HLA-DRA (gene 3122); assay: BSK_BE3C_HLADR: BioMAP Diversity Plus: BE3C Assay for Human Leukocyte Antigen - DR isotype (HLADR) Biomarker Activity (AID 2283032); settings: primary human bronchial epithelial cells; actives raise or lower the signal
# How it was run: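 Chemicals are dosed onto BE3C bronchial epithelial cultures of human origin and left 24 h. HLA-DR is then measured by ELISA, and the endpoint is fitted in both directions using DMSO as the activity baseline.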
# [2] = read-out: Vascular cell adhesion molecule 1 (VCAM1), VCAM1 (gene 7412); assay: BSK_4H_VCAM1: BioMAP Diversity Plus: 4H Assay for Vascular cell adhesion molecule 1 (VCAM1) Biomarker Activity (AID 2283033); settings: primary human endothelial cells (HUVEC); actives raise or lower the signal;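 note: cell-surface VCAM-1 protein measured by ELISA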
# How it was run: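 Chemicals are added to primary human umbilical vein endothelial cells. After 24 h, VCAM-1 levels are measured by ELISA. Values come from bidirectional fitting referenced to DMSO.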
# [3] = read-out: Interferon-gamma inducible Protein 10 (IP10), CXCL10 (gene 3627); assay: BSK_BE3C_IP10: BioMAP Diversity Plus: BE3C Assay for Interferon-gamma inducible Protein 10 (IP10) Biomarker Activity (AID 2283034); settings: primary human bronchial epithelial cells; actives raise or lower the signal
# How it was run: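 IP-10 quantified by ELISA serves as the endpoint. Cells: primary human bronchial epithelium, read 24 h after compound addition. Activity is derived by bidirectional fitting with DMSO as negative control.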
# [4] = read-out: Monokine induced gamma interferon (MIG), CXCL9 (gene 4283); assay: BSK_BE3C_MIG: BioMAP Diversity Plus: BE3C Assay for Monokine induced gamma interferon (MIG) Biomarker Activity (AID 2283035); settings: primary human bronchial epithelial cells; actives raise or lower the signal;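 note: MIG protein measured by ELISA in BE3C cultures after 24 h of dosing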
# How it was run: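 hu bronchial epithelial 1° cells, 24 h cpd; MIG by ELISA; bidirectional fit, DMSO = baseline.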
# [5] = read-out: Transforming growth factor beta 1 (TGFb1), TGFB1 (gene 7040); assay: BSK_BE3C_TGFb1: BioMAP Diversity Plus: BE3C Assay for Transforming growth factor beta 1 (TGFb1) Biomarker Activity (AID 2283036;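 note: TGF-b1 protein level measured by ELISA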); settings: primary human bronchial epithelial cells; actives raise or lower the signal
# How it was run: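 Bronchial epithelial primary cells are treated with test chemical, then TGF-b1 is quantified by ELISA after 24 hours. Values derive from bidirectional fitting against DMSO, with cytotoxicity checked by SRB staining in parallel cultures.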
# [6] = read-out: Plasminogen activator inhibitor-1 (PAI1), SERPINE1 (gene 5054); assay: BSK_BE3C_PAI1: BioMAP Diversity Plus: BE3C Assay for Plasminogen activator inhibitor-1 (PAI1) Biomarker Activity (AID 2283037); settings: primary human bronchial epithelial cells; actives raise or lower the signal
# How it was run: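 Values derive from bidirectional fitting against DMSO baseline of PAI-1 levels, measured by ELISA in human bronchial epithelial cells 24 h after compound addition.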
# [7] = read-out: urokinase plasminogen activator (uPA), PLAU (gene 5328); assay: BSK_BE3C_uPA: BioMAP Diversity Plus: BE3C Assay for urokinase plasminogen activator (uPA) Biomarker Activity (AID 2283038); settings: primary human bronchial epithelial cells; actives raise or lower the signal;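 for outcome: uPA protein level quantified by ELISA in cell cultures; uPA read one day after compound addition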
# How it was run: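 Using confluent primary human lung bronchial epithelial cultures, we dosed chemicals, waited 24 h, then ran a uPA ELISA, fitting bidirectionally against DMSO.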
# [8] = read-out: Urokinase-type plasminogen activator receptor (uPAR), PLAUR (gene 5329); assay: BSK_BE3C_uPAR: BioMAP Diversity Plus: BE3C Assay for Urokinase-type plasminogen activator receptor (uPAR) Biomarker Activity (AID 2283039); settings: primary human bronchial epithelial cells; actives raise or lower the signal;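 note: uPAR protein level measured by ELISA on the cells; cells exposed to compound for one day before measurement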
# How it was run: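 Steps: dose human primary bronchial epithelial cells, incubate 24 h, measure uPAR by ELISA, then fit gain- or loss-of-signal response bidirectionally relative to DMSO.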
# [9] = read-out: Interleukin-6 (IL6), IL6 (gene 3569); assay: BSK_CASM3C_IL6: BioMAP Diversity Plus: CASM3C Assay for Interleukin-6 (IL6) Biomarker Activity for (AID 2283040); settings: primary human coronary artery smooth muscle cells; actives raise or lower the signal
# [10] = read-out: Tissue plasminogen activator (tPA), PLAT (gene 5327); assay: BSK_BE3C_tPA: BioMAP Diversity Plus: BE3C Assay for Tissue plasminogen activator (tPA) Biomarker Activity (AID 2283041); settings: primary human bronchial epithelial cells; actives raise or lower the signal;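 note: tPA level quantified by ELISA one day after compound addition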
# How it was run: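 Gain- or loss-of-signal in tPA, measured by ELISA, derived by bidirectional fitting against DMSO. Cells: human primary bronchial epithelial; read at 24 h after chemical dosing.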
# [11] = read-out: Interleukin-8 (IL8), CXCL8 (gene 3576); assay: BSK_CASM3C_IL8: BioMAP Diversity Plus: CASM3C Assay for Interleukin-8 (IL8) Biomarker Activity (AID 2283042); settings: primary human coronary artery smooth muscle cells; actives raise or lower the signal;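 note: IL-8 protein level quantified by ELISA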
# [12] = read-out: Human Leukocyte Antigen - DR isotype (HLADR), HLA-DRA (gene 3122); assay: BSK_CASM3C_HLADR: BioMAP Diversity Plus: CASM3C Assay for Human Leukocyte Antigen - DR isotype (HLADR) Biomarker Activity (AID 2283043); settings: primary human coronary artery smooth muscle cells; actives raise or lower the signal;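 note: cell-surface HLA-DR protein level quantified by ELISA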
# [13] = read-out: Macrophage colony-stimulating factor (MCSF), CSF1 (gene 1435); assay: BSK_CASM3C_MCSF: BioMAP Diversity Plus: CASM3C Assay for Macrophage colony-stimulating factor (MCSF) Biomarker Activity (AID 2283044); settings: primary human coronary artery smooth muscle cells; actives raise or lower the signal;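 note: M-CSF protein amount quantified by ELISA after 24 h exposure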
# [14] = read-out: Low-density lipoprotein receptor (LDLR), LDLR (gene 3949); assay: BSK_CASM3C_LDLR: BioMAP Diversity Plus: CASM3C Assay for Low-density lipoprotein receptor (LDLR) Biomarker Activity (AID 2283045); settings: primary human coronary artery smooth muscle cells; actives raise or lower the signal;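 note: LDLR protein level on the cell surface quantified by ELISA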
# [15] = read-out: Monocyte Chemoattractant Protein-1 (MCP1), CCL2 (gene 6347); assay: BSK_CASM3C_MCP1: BioMAP Diversity Plus: CASM3C Assay for Monocyte Chemoattractant Protein-1 (MCP1) Biomarker Activity (AID 2283046); settings: primary human coronary artery smooth muscle cells; actives raise or lower the signal;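 note: MCP-1 level quantified by ELISA 24 h after dosing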
# [16] = BSK_CASM3C_Proliferation: Cell Proliferation Assessment in the BioMAP Diversity Plus: CASM3C Assay (AID 2283047); settings: primary human coronary artery smooth muscle cells;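 note: sulforhodamine B total protein stain as relative cell number at 560 nm; sub-confluent cells exposed 48 h before staining; fitted both ways against DMSO so gain or loss of cell number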
# [17] = read-out: Monokine induced gamma interferon (MIG), CXCL9 (gene 4283); assay: BSK_CASM3C_MIG: BioMAP Diversity Plus: CASM3C Assay for Monokine induced gamma interferon (MIG) Biomarker Activity (AID 2283048); settings: primary human coronary artery smooth muscle cells; actives raise or lower the signal;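 note: MIG protein level measured by ELISA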
# [18] = read-out: serum amyloid A (SAA), SAA1 (gene 6288); assay: BSK_CASM3C_SAA: BioMAP Diversity Plus: CASM3C Assay for serum amyloid A (SAA) Biomarker Activity (AID 2283049); settings: primary human coronary artery smooth muscle cells; actives raise or lower the signal;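 note: SAA protein level quantified by ELISA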
# [19] = BSK_CASM3C_SRB: Viability Assessment in the BioMAP Diversity Plus: CASM3C Assay (AID 2283050); settings: primary human coronary artery smooth muscle cells;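 note: total protein by SRB staining as cytotoxicity measure in parallel cultures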
# [20] = read-out: Thrombomodulin, THBD (gene 7056); assay: BSK_CASM3C_Thrombomodulin: BioMAP Diversity Plus: CASM3C Assay for Thrombomodulin Biomarker Activity (AID 2283051); settings: primary human coronary artery smooth muscle cells; actives raise or lower the signal;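 note: thrombomodulin protein level measured by ELISA 24 h after dosing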
structure (smiles),measurement,setting,value
CCOC(=O)CN[C@@H](C(=O)N1CC[C@H]1C(=O)NCc1ccc(/C(N)=N/O)cc1)C1CCCCC1,outcome,[1],inactive
same,outcome,[2],inactive
same,outcome,[3],inactive
same,outcome,[4],inactive
same,outcome,[5],inactive
same,outcome,[6],inactive
same,outcome,[7],inactive
same,outcome,[8],inactive
same,outcome,[9],inactive
same,outcome,[10],inactive
same,outcome,[11],inactive
same,outcome,[12],inactive
same,outcome,[13],inactive
same,outcome,[14],inactive
same,outcome,[15],inactive
same,outcome,[16],inactive
same,outcome,[17],inactive
same,outcome,[18],inactive
same,outcome,[19],inactive
same,outcome,[20],inactive
COC1=CC(=O)C[C@@H](C)[C@]12Oc1c(Cl)c(OC)cc(OC)c1C2=O,outcome,[1],inactive
same,outcome,[2],inactive
same,outcome,[3],inactive
same,outcome,[4],inactive
same,outcome,[5],inactive
same,outcome,[6],inactive
same,outcome,[7],inactive
same,outcome,[8],inactive
same,outcome,[9],inactive
same,outcome,[11],inactive
same,outcome,[12],inactive
same,outcome,[13],inactive
same,outcome,[14],inactive
same,AC50,[15],4.25 µM (active)
same,AC50,[16],7.06 µM (active)
same,outcome,[17],inactive
same,outcome,[18],inactive
same,outcome,[19],inactive
same,outcome,[20],inactive
CCCCC(CC)C(=O)OCCOCCOCCOCCOC(=O)C(CC)CCCC (centres undefined),outcome,[1],inactive
same,outcome,[2],inactive
same,outcome,[3],inactive
same,outcome,[4],inactive
same,outcome,[5],inactive
same,outcome,[6],inactive
same,outcome,[7],inactive
same,AC50,[9],11.3 µM (active)
same,outcome,[10],inactive
same,outcome,[11],inactive
same,outcome,[12],inactive
same,outcome,[13],inactive
same,outcome,[14],inactive
same,outcome,[15],inactive
same,outcome,[16],inactive
same,outcome,[17],inactive
same,outcome,[18],inactive
same,outcome,[19],inactive
same,outcome,[20],inactive
O=P(O)(O)CCC(F)(F)C(F)(F)C(F)(F)C(F)(F)C(F)(F)C(F)(F)F,outcome,[1],inactive
same,outcome,[2],inactive
same,AC50,[3],3.21 µM (active)
same,outcome,[3],inactive
same,outcome,[4],inactive
same,outcome,[6],inactive
same,outcome,[7],inactive
same,outcome,[9],inactive
same,outcome,[10],inactive
same,outcome,[11],inactive
same,outcome,[12],inactive
same,outcome,[13],inactive
same,outcome,[14],inactive
same,outcome,[15],inactive
same,outcome,[16],inactive
same,outcome,[17],inactive
same,outcome,[18],inactive
same,outcome,[19],inactive
same,outcome,[20],inactive
CCC(C)c1ccccc1O (centres undefined),outcome,[1],inactive
same,outcome,[2],inactive
same,outcome,[3],inactive
same,outcome,[4],inactive
same,outcome,[5],inactive
same,outcome,[6],inactive
same,outcome,[7],inactive
same,outcome,[8],inactive
same,outcome,[9],inactive
same,outcome,[10],inactive
same,outcome,[11],inactive
same,outcome,[12],inactive
same,outcome,[13],inactive
same,outcome,[14],inactive
same,outcome,[15],inactive
same,outcome,[16],inactive
same,outcome,[17],inactive
same,outcome,[18],inactive
same,outcome,[19],inactive
same,outcome,[20],inactive
COc1cc(OC)nc(NC(=O)NS(=O)(=O)Nc2ccccc2C(=O)N(C)C)n1,outcome,[1],inactive
same,outcome,[2],inactive
same,outcome,[3],inactive
same,outcome,[4],inactive
same,outcome,[5],inactive
same,outcome,[6],inactive
same,outcome,[7],inactive
same,outcome,[9],inactive
same,outcome,[10],inactive
same,AC50,[11],0.0224 µM (active)
same,outcome,[12],inactive
same,outcome,[13],inactive
same,outcome,[14],inactive
same,outcome,[15],inactive
same,outcome,[16],inactive
same,outcome,[17],inactive
same,outcome,[18],inactive
same,outcome,[19],inactive
same,outcome,[20],inactive
CC1=NN(c2ccccc2)C(=O)C1,outcome,[1],inactive
same,outcome,[2],inactive
same,outcome,[3],inactive
same,outcome,[4],inactive
same,outcome,[5],inactive
same,outcome,[6],inactive
same,outcome,[7],inactive
same,outcome,[8],inactive
same,outcome,[9],inactive
same,outcome,[10],inactive
same,outcome,[11],inactive
same,outcome,[12],inactive
same,outcome,[13],inactive
same,outcome,[14],inactive
same,outcome,[15],inactive
same,outcome,[16],inactive
same,outcome,[17],inactive
same,outcome,[18],inactive
same,outcome,[19],inactive
same,AC50,[20],9.62 µM (active)
OCC(CO)(CBr)CBr,outcome,[1],inactive
same,outcome,[2],inactive
same,outcome,[3],inactive
same,outcome,[4],inactive
same,outcome,[5],inactive
same,outcome,[6],inactive
same,outcome,[7],inactive
same,outcome,[9],inactive
same,outcome,[10],inactive
same,outcome,[11],inactive
same,outcome,[12],inactive
same,outcome,[13],inactive
same,outcome,[14],inactive
same,outcome,[15],inactive
same,outcome,[16],inactive
same,outcome,[17],inactive
same,outcome,[18],inactive
same,outcome,[19],inactive
same,outcome,[20],inactive
CN(Cc1cnc2nc(N)nc(N)c2n1)c1ccc(C(=O)N[C@@H](CCC(=O)O)C(=O)O)cc1,outcome,[1],inactive
same,outcome,[2],inactive
same,outcome,[3],inactive
same,outcome,[4],inactive
same,outcome,[5],inactive
same,AC50,[6],2.71 µM (active)
same,outcome,[6],inactive
same,outcome,[7],inactive
same,outcome,[9],inactive
same,outcome,[10],inactive
same,outcome,[11],inactive
same,outcome,[12],inactive
same,outcome,[13],inactive
same,outcome,[14],inactive
same,outcome,[15],inactive
same,outcome,[16],inactive
same,outcome,[17],inactive
same,outcome,[18],inactive
same,outcome,[19],inactive
same,outcome,[20],inactive
CCCCC(CC)C(=O)O (centres undefined),outcome,[1],inactive
same,outcome,[2],inactive
same,outcome,[3],inactive
same,outcome,[4],inactive
same,outcome,[5],inactive
same,outcome,[6],inactive
same,outcome,[7],inactive
same,outcome,[8],inactive
same,outcome,[9],inactive
same,outcome,[10],inactive
same,outcome,[11],inactive
same,outcome,[12],inactive
same,outcome,[13],inactive
same,outcome,[14],inactive
same,outcome,[15],inactive
same,outcome,[16],inactive
same,outcome,[17],inactive
same,outcome,[18],inactive
same,outcome,[19],inactive
same,outcome,[20],inactive
N=C(N)c1ccc(OCCCCCOc2ccc(C(=N)N)cc2)cc1,AC50,[1],22.7 µM (active)
same,outcome,[2],inactive
same,AC50,[3],24.1 µM (active)
same,outcome,[4],inactive
same,outcome,[5],inactive
same,AC50,[6],10.3 µM (active)
same,AC50,[7],17.5 µM (active)
same,AC50,[9],20.7 µM (active)
same,outcome,[10],inactive
same,AC50,[11],24.1 µM (active)
same,AC50,[12],17.5 µM (active)
same,AC50,[13],15 µM (active)
same,outcome,[14],inactive
same,outcome,[15],inactive
same,AC50,[16],12.4 µM (active)
same,outcome,[17],inactive
same,outcome,[18],inactive
same,outcome,[19],inactive
same,outcome,[20],inactive

# Source: PubChem BioAssay (EPA / NIEHS)
